These sequences were tested against MRPL14 (assay: pooled miR-30 sensor sort-seq; sequence = guide strand). Details: shRNA.
TTGCCCACTCCATTCTTCTTAT gave a sensor-assay potency score (higher = more potent) of -0.852. Sequence TGAATCGCACTCAGACTCCCAG has a sensor-assay potency score (higher = more potent) of -0.455. TAGTATCTGGTCGCCCACCTTG showed a sensor-assay potency score (higher = more potent) of -1.26. TGTTGGAGTCGAATCTGGGGGT gave a sensor-assay potency score (higher = more potent) of -0.258. For TCATCTTCTGAATCGCACTCAG, the sensor-assay potency score (higher = more potent) was -0.0883. In the case of TTATAGACATGGATGCAGCGAG, the sensor-assay potency score (higher = more potent) is reported as -0.0779.

What follows are sequences tested against MRPL21 in the same assay as above. Details: shRNA.
TATCCTGGTAGATATGAAGTGC showed a sensor-assay potency score (higher = more potent) of -0.473. TCGAACAAGATCCTTTCCGAGG showed a sensor-assay potency score (higher = more potent) of -1.49. For AATTGAACCTTCGAGAAGCAGA, the sensor-assay potency score (higher = more potent) was -0.954. TTTAGGAACATATCCTGGTAGA gave a sensor-assay potency score (higher = more potent) of -0.392. TATCCGGAGGACAGTCTGCGGG was tested, and the sensor-assay potency score (higher = more potent) was -1.15. Work on TTTTAGGAACATATCCTGGTAG yielded a sensor-assay potency score (higher = more potent) of 0.0621. With TTCTTCTTGAAGTTTTTCCTTT the sensor-assay potency score (higher = more potent) was -0.465. With TTCATTTCCAATTAAGATCAGG the sensor-assay potency score (higher = more potent) was -0.523. TTCTACTCGAACAAGATCCTTT showed a sensor-assay potency score (higher = more potent) of 0.318. TTGAAGTTTTTCCTTTTCCTGA was tested, and the sensor-assay potency score (higher = more potent) was -0.489. TCTGTGAATTGAACCTTCGAGA gave a sensor-assay potency score (higher = more potent) of -0.658. With TTATCCGGAGGACAGTCTGCGG the sensor-assay potency score (higher = more potent) was -1.53.

The sequences below were run against MRPL30 in the same assay as above. Details: shRNA.
TAGACATGTTCTCCTCTGCTGG gave a sensor-assay potency score (higher = more potent) of -0.684. ATTCTTGTGAACTTGAGGGGTA was tested, and the sensor-assay potency score (higher = more potent) was -0.0278. Sequence TTTGTCACAGTCTGTAGTCTGC has a sensor-assay potency score (higher = more potent) of -0.242. With TCACAGTCTGTAGTCTGCCTGG the sensor-assay potency score (higher = more potent) was -0.534. TATTCTGGTAACAATATGCAGT gave a sensor-assay potency score (higher = more potent) of -0.632. Sequence TTTTTCTAATCCAAGCATCTTT has a sensor-assay potency score (higher = more potent) of -0.539. In the case of TTTGTGACGAATCCAATCTGTA, the sensor-assay potency score (higher = more potent) is reported as -0.546. For TATTCTTGTGAACTTGAGGGGT, the sensor-assay potency score (higher = more potent) was 0.0626. For TTAAATAAAAACAATTTGCATT, the sensor-assay potency score (higher = more potent) was -0.896. TTCAATTTTGCATTCACTGAAG was tested, and the sensor-assay potency score (higher = more potent) was -0.704.

What follows are sequences tested against MRPS18C in the same assay as above. Details: shRNA.
In the case of TTTGAGCTCTCTTAATTGCTTT, the sensor-assay potency score (higher = more potent) is reported as -0.321. Sequence TAGGGTCCTTGAGATATGCAGG has a sensor-assay potency score (higher = more potent) of -0.899. TTGAGCTCTCTTAATTGCTTTT was tested, and the sensor-assay potency score (higher = more potent) was -1.05. Sequence TACCAAGTGTGTCAACTTCTTC has a sensor-assay potency score (higher = more potent) of -0.886. Work on TTTCTTCCCACAAAGACCTGTA yielded a sensor-assay potency score (higher = more potent) of 0.204. For ATTTCTTTCTGTTTCTTCCCAC, the sensor-assay potency score (higher = more potent) was 0.584. For ATACCTGTTGTGAACAACCTCT, the sensor-assay potency score (higher = more potent) was -0.0858. In the case of TACCTGTTGTGAACAACCTCTT, the sensor-assay potency score (higher = more potent) is reported as 0.47. TTTCTTTCTGTTTCTTCCCACA was tested, and the sensor-assay potency score (higher = more potent) was -1.1. Sequence TTGTGAACAACCTCTTCTCCAA has a sensor-assay potency score (higher = more potent) of -0.0976. Sequence TGCTTTTGTGATTTCTTTCTGT has a sensor-assay potency score (higher = more potent) of 0.125. TGTGATTTCTTTCTGTTTCTTC showed a sensor-assay potency score (higher = more potent) of 0.701.
Also: reference of the scale not given here.
